Results on 19 compounds are retold here after PubChem BioAssay (Tox21).

“And” between values parts separate entries of the source, which are not always exact repeats. Equal values may be shown once. Results filed as inconclusive are left out. The source made the active and inactive calls. Unless noted, calls follow the shape of the dose curve; as a rule, active = well fitted curve in the direction sought with a large enough effect in the repeat runs; inconclusive = weak or mixed curves; inactive = no such curve, though single readings can be large; an effect the other way counts as inactive or inconclusive.

Assay [1] can be described thus: qHTS assay to identify small molecule agonists of the RXR signaling pathway - cell viability counter screen (AID 1159529). Also: nearly all actives have a fitted effect of over 50% in size. Also: potency is read from the fitted curve at half-maximal effect. In outline:
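In this parallel viability measure, GeneBLAzer RXR-alpha HEK 293T cells (2% charcoal-stripped FBS) were given a 5 hr preincubation, treated with compounds 16 hr at 37 C, and read by CellTiter-Glo luminescence.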
A general note: qHTS replaces the single test concentration by a dilution series.

Assay [2] in a line: qHTS assay to identify small molecule antagonists of the retinoid acid receptor (RAR) signaling pathway - cell viability counter screen (AID 1159551). Also: nearly all actives have a fitted effect of over 35% in size. In outline:
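Luminescent ATP quantitation (CellTiter-Glo) gave cell viability in C3RL4 cells exposed to test chemicals for 6 h at 37 C alongside 1 uM final retinol.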

Assay [3] can be described thus: qHTS assay to identify small molecule antagonists of the retinoic acid receptor (RAR) signaling pathway (AID 1159552; also: nearly all actives have a fitted effect of over 50% in size; also: potency is read from the fitted curve at half-maximal effect). The procedure, abridged: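 C3RL4 RARE-luc cells, overnight plating; retinol 1 uM final added right after compound; 6 hr 37 C; luciferase read at 30 min RT.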
Assay [4] is described as follows: qHTS assay to identify small molecule agonists of the retinoic acid receptor (RAR) signaling pathway (AID 1159553). Also: potency is read from the fitted curve at half-maximal effect. In outline: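 Luminescence from a RARE-driven luciferase reporter in C3RL4 cells served as the read-out, measured after 30 min with detection reagent at room temperature. Compounds in DMSO were applied for 6 hr at 37 C following overnight seeding.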

Assay [5] can be described thus: qHTS assay to identify small molecule antagonists of the estrogen related receptor (ERR) signaling pathway from Tox21 library - cell viability counter screen (AID 1224834). Also: nearly all actives have a fitted effect of over 30% in size. Also: potency is read from the fitted curve at half-maximal effect. In outline: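 Fluorescence from CellTiter-Fluor gives the viability read-out, taken 30 min after reagent addition. Before that, ERR cells seeded 6 h earlier were incubated with compounds for 17.5 h at 37 C.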

Assay [6] concerns the target Luciferin 4-monooxygenase (Photinus pyralis) (UniProt P08659). Kind of assay: qHTS assay to identify small molecule inhibitors of firefly luciferase (AID 1224835). Also: nearly all actives have a fitted effect of over 25% in size. Also: potency is read from the fitted curve at half-maximal effect. The procedure, abridged:
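Inhibition of purified Photinus luciferase is measured by luminescence. Substrate levels (D-luciferin, ATP) sit at their KM values. Each compound is tested in a concentration series.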

A short description of assay [7]: qHTS assay to identify small molecule agonists of the constitutive androstane receptor (CAR) signaling pathway - cell viability counter screen (AID 1224836). Also: nearly all actives have a fitted effect of over 45% in size. Also: potency is read from the fitted curve at half-maximal effect. The procedure, abridged:
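Using CellTiter-Fluor, viability of HepG2 cells harbouring hCAR and CYP2B6-2.2kb was measured following 23 h incubation with a 15-concentration compound series plus PK11195 (0.75 uM final).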

Assay [8] addresses Nuclear receptor subfamily 1 group I member 3 (Homo sapiens) (UniProt Q14994). Kind of assay: qHTS assay to identify small molecule antagonists of the constitutive androstane receptor (CAR) signaling pathway (AID 1224838).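 Also: HepG2 cells stably expressing hCAR with CYP2B6 luciferase reporter stimulated by CITCO; nearly all actives have a fitted effect of over 40% in size.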 Also: potency is read from the fitted curve at half-maximal effect. The procedure, abridged:
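HepG2-CYP2B6-hCAR cells; 4 h pre-incubation; cpd (15 conc) + CITCO 50 nM final; 24 h, 37 C/5% CO2; ONE-Glo, luminescence.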

For assay [9] the target is unchanged. Kind of assay: qHTS assay to identify small molecule agonists of the constitutive androstane receptor (CAR) signaling pathway (AID 1224839). Also: nearly all actives have a fitted effect of over 15% in size. Also: potency is read from the fitted curve at half-maximal effect. In outline:
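Double-stable HepG2 cells (hCAR, CYP2B6-2.2kb) seeded 4 h before compound addition. Exposure 24 h with 0.75 uM PK11195 final. Luciferase detected by ONE-Glo.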

Assay [10] can be described thus: qHTS assay to identify small molecule antagonists of the constitutive androstane receptor (CAR) signaling pathway - cell viability counter screen (AID 1224837). Also: nearly all actives have a fitted effect of over 45% in size. Also: potency is read from the fitted curve at half-maximal effect. The procedure, abridged: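 HepG2-CYP2B6-hCAR cells, 2500/well, 4 hr pre-incubation; compound titration, 15 conc.; CITCO 50 nM final; 23 hr, 37 C/5% CO2; CellTiter-Fluor, fluorescence intensity.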
Assay [11] can be described thus: qHTS assay to identify small molecule antagonists of the estrogen related receptor signaling pathway with the pleiotropic PPARgamma coactivator (PGC) from Tox21 10K library - cell viability counter screen (AID 1224840; active = well fitted cell-killing curve with a large enough effect in the repeat runs, not every such curve was filed as active; also: nearly all actives have a fitted effect of over 40% in size). The procedure, abridged: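 PGC/ERR cells, 2,000/well; 6 h pre-incubation 37 C/5% CO2; cpd in DMSO via pin tool; 17.5 h 37 C; CellTiter-Fluor, 30 min; fluorescence.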

The target of assay [12] is Thyrotropin receptor (Homo sapiens) (UniProt P16473). Kind of assay: qHTS assay to identify small molecule agonists of the thyroid stimulating hormone receptor (TSHR) signaling pathway (AID 1224843; calls by dose curve; also: nearly all actives have a fitted effect of over 45% in size; also: potency is read from the fitted curve at half-maximal effect). The procedure, abridged: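 Screening of the Tox21 10K collection used HEK293 cells engineered with TSHR at 800 cells per well. After a 30-min room-temperature compound exposure, HTRF cAMP reagents were added and fluorescence recorded 1 h later.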
Thyrotropin receptor (Homo sapiens), sequence (P16473 whole entry, looked up): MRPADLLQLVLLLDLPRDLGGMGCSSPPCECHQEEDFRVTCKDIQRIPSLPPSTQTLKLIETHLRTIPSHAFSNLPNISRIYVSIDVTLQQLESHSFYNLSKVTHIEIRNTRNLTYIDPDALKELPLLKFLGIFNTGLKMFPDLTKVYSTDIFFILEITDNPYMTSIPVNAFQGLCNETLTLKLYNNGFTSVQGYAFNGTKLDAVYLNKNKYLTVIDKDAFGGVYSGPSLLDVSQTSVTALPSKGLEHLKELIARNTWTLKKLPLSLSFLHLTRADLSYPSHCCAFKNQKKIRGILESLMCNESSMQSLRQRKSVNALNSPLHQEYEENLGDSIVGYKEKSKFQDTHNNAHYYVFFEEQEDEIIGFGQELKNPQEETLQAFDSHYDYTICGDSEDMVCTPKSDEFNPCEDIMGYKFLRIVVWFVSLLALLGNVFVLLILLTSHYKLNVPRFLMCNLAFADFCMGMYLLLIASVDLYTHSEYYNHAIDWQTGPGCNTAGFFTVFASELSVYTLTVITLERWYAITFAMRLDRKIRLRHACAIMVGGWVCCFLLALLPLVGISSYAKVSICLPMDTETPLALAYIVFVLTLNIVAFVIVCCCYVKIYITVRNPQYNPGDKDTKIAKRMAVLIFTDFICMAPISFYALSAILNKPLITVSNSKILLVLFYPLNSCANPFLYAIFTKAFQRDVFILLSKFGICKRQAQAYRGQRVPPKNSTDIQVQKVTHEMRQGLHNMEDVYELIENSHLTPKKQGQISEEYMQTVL

Assay [13] can be described thus: qHTS assay to identify small molecule antagonists of the estrogen related receptor signaling pathway with the pleiotropic PPARgamma coactivator (PGC) from Tox21 10K library (AID 1224841; call rule not given here; also: actives are mostly falling curves and most rising ones were filed inactive; nearly all actives have a fitted effect of over 50% in size; also: potency is read from the fitted curve at half-maximal effect). In outline:
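PGC/ERR cell line, 2,000 cells/well; 6 h pre-incubation 37 C/5% CO2; compounds (DMSO) pinned in; 18 h, 37 C; One-Glo, 30 min RT; luminescence.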

The nature of assay [14]: qHTS assay to identify small molecule agonists of the estrogen related receptor signaling pathway with the pleiotropic PPARgamma coactivator (PGC) from Tox21 10K library (AID 1224842). Also: nearly all actives have a fitted effect of over 15% in size. In outline:
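Luminescence from One-Glo (30 min, room temperature) measured after PGC/ERR cells had 18 h at 37 C with pinned compound (23 nL in DMSO). Cells had been seeded at 2,000 per well and pre-incubated 6 h.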

The nature of assay [15]: qHTS assay to identify small molecule antagonists of the estrogen related receptor (ERR) signaling pathway - cell viability counter screen (AID 1224818).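 Also: series mostly up to about 46 µM; viability measured after 17.5 h of compound exposure.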 In outline: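 Multiplexed counter screen to separate cytotoxic compounds from true ERR modulators. ERR cells received DMSO-dissolved compounds after a 6 h pre-incubation, were exposed 17.5 h at 37 C, then assayed with CellTiter-Fluor fluorescence.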

Assay [16] in a line: qHTS assay to identify small molecule agonists of the estrogen related receptor (ERR) signaling pathway (AID 1224820). The procedure, abridged:
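ERR reporter cell line (from NTP), 2,000 cells/well, incubated 6 h before compound addition, then 18 h at 37 C. Luminescence measured 30 min after One-Glo reagent at room temperature.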

Assay [17] in a line: qHTS assay to identify small molecule agonists of the estrogen related receptor signaling pathway with the pleiotropic PPARgamma coactivator (PGC) (AID 1224823). The procedure, abridged:
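PGC/ERR reporter cells seeded 6 h, then exposed to compounds (23 nL in DMSO) for 18 h at 37 C. One-Glo luciferase luminescence read after 30 min at room temperature.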

Nuclear receptor subfamily 1 group I member 3 (Homo sapiens), sequence (Q14994 whole entry, looked up): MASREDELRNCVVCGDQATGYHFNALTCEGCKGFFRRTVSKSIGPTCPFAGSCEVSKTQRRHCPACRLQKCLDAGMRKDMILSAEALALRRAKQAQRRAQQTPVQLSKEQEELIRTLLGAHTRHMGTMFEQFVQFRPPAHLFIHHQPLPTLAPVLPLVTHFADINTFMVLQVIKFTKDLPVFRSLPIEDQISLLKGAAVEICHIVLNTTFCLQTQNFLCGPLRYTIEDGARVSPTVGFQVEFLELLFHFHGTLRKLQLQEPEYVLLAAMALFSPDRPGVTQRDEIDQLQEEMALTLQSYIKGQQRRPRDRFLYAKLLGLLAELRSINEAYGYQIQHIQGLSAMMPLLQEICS
Luciferin 4-monooxygenase (Photinus pyralis), sequence (P08659 whole entry, looked up): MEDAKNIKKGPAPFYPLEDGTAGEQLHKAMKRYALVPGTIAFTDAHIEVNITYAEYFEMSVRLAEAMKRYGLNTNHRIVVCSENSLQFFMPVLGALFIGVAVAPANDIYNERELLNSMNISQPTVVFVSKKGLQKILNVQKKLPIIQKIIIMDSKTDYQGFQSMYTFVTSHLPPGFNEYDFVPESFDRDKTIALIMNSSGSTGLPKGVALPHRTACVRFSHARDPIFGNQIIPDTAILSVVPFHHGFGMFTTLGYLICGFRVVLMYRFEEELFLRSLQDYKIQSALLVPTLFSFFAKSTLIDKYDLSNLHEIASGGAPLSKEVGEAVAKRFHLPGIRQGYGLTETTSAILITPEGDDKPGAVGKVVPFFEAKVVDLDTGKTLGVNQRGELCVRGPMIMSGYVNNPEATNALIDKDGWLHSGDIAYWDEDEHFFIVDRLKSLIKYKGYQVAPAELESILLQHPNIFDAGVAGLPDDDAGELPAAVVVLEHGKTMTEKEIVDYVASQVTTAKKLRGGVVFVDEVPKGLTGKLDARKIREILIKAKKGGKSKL

For `Clc1ccc(CCC(Cn2ccnc2)Sc2c(Cl)cccc2Cl)cc1` (configuration not stated), the figures for the Potency in assay [1], in [5] and in assay [9] were 23.9 µM (active), 29.8 µM (active) and 29.8 µM (active), respectively. For the same compound, the Potency result in assay [2], in [3], in assay [4], in assay [6], in assay [7] and in [8] was “inactive” each time.

Turning to `CCOCn1c(-c2ccc(Cl)cc2)c(C#N)c(Br)c1C(F)(F)F`, the Potency is 19.5 µM (active) in [1]; 3.06 µM (active) in assay [3]; 4.86 µM (active) in assay [5]; 4.33 µM (active) in assay [7]; 4.33 µM (active) in assay [10]; 4.86 µM (active) in assay [8]. Moreover, the Potency entry in assay [2], in [4], in assay [6] and in assay [9] was “inactive” each time.

Turning to `N#CCCSCCC#N`, the Potency result in assay [1], in [2], in [3], in assay [4], in assay [5] and in [6] was “inactive” in each case. Besides, the Potency entry in assay [10], in assay [8], in [9], in assay [11] and in assay [12] was “inactive” each time.

Regarding `Cc1c(Cl)c(=O)oc2cc(OP(=O)(OCCCl)OCCCl)ccc12`, the Potency entry in [1], in [2], in assay [3], in assay [4], in [5] and in [6] was “inactive” in each case. Moreover, the Potency entry in assay [7], in [10], in [8], in [9], in [11] and in assay [12] was “inactive” throughout.

`CCN`: the Potency entry in [1], in [2], in assay [3], in [4], in [5] and in assay [6] was “inactive” in each case. For the same compound, the Potency result in assay [7], in [10], in assay [8], in assay [9], in assay [11] and in assay [12] was “inactive” each time.

Turning to `CCCCCCCCCCCCCN1CC(C)OC(C)C1` (configuration not stated), the Potency result in [1], in [2], in assay [3], in [4], in assay [5] and in assay [6] was “inactive” in each case. Besides, the Potency result in [7], in assay [10] and in assay [12] was “inactive” throughout.

In the case of `C[C@]12CC[C@H]3[C@@H](CCC4=CC(=O)CC[C@@]43C)[C@@H]1CC[C@@H]2O`, the Potency entry in assay [1], in assay [2], in assay [4], in assay [5], in assay [6] and in assay [7] was “inactive” throughout. Moreover, the Potency result in [10], in assay [8], in [9] and in [11] was “inactive” in each case. For the same compound, in [3], the Potency was 48.2 µM (active).

As for `ClC1=C(Cl)C2(Cl)C3C(Cl)C=CC3C1(Cl)C2(Cl)Cl` (configuration not stated), the Potency was 34.7 µM (active) in assay [1]; 68.6 µM (active) in [5]; 7.73 µM (active) and 15.4 µM (active) in [12]. The Potency result in assay [2], in assay [3], in assay [4], in assay [6], in [7] and in [10] was “inactive” each time. For the same compound, the Potency entry in [8] and in [11] was “inactive” throughout.

For the compound `FC(Cl)(Cl)Cl`, the Potency entry in assay [1], in assay [2], in [3], in [4], in [5] and in assay [6] was “inactive” each time. Besides, the Potency entry in [7], in assay [10], in [11] and in assay [12] was “inactive” each time.

With `c1ccc2c(c1)[nH]c1cnccc12`, the Potency entry in assay [1], in assay [2], in assay [3], in assay [4], in assay [5] and in assay [6] was “inactive” each time. Moreover, the Potency result in assay [7], in assay [10], in assay [8], in [9], in [11] and in assay [12] was “inactive” each time.

`N#CNC#N`: the Potency entry in assay [1], in [2], in assay [3], in [4], in assay [5] and in [6] was “inactive” in each case. For the same compound, the Potency entry in [7], in [10], in assay [8], in assay [9], in [11] and in [12] was “inactive” in each case.

On to `CC(C)OS(C)(=O)=O`, for which the Potency result in assay [1], in [2], in assay [3], in assay [4], in [5] and in assay [6] was “inactive” each time. For the same compound, the Potency entry in assay [7], in assay [10], in assay [8], in assay [9], in [11] and in assay [12] was “inactive” throughout.

On to `OC(c1ccc(Cl)cc1)(c1ccc(Cl)cc1)C(Cl)(Cl)Cl`, for which the Potency entry in [1], in assay [2], in assay [3], in assay [4], in assay [5] and in [6] was “inactive” each time. Also, the Potency entry in assay [7], in assay [10], in assay [8], in assay [13] and in assay [14] was “inactive” throughout.

`CC(=O)Nc1ccc2c(c1)Cc1ccccc1-2`: the Potency result in assay [1], in assay [2], in assay [3], in assay [5], in assay [7] and in assay [10] was “inactive” each time. Also, the Potency entry in assay [8] and in [11] was “inactive” each time. In addition, the Potency in assay [4] is 6.21 µM (active); in [6], 28.7 µM (active); in assay [9], 31.1 µM (active).

Regarding `O=C1NCN(c2ccccc2)C12CCN(CC1COc3ccccc3O1)CC2` (configuration not stated), the Potency in [1] is 6.74 µM (active). Moreover, the Potency result in [2], in [3], in assay [4], in assay [6], in assay [7] and in [10] was “inactive” each time. Moreover, the Potency result in [8], in [9], in [11], in assay [14] and in [12] was “inactive” in each case. Moreover, the result in assay [15], in assay [16] and in assay [17] was inactive.

For `ClC(Cl)=C(c1ccc(Cl)cc1)c1ccc(Cl)cc1`, the Potency in assay [1] is 56.3 µM (active) and 43.6 µM (active). In addition, the Potency result in [2], in assay [3], in assay [4], in assay [5], in assay [6] and in assay [7] was “inactive” throughout. For the same compound, the Potency result in assay [10], in assay [8], in [11], in assay [13] and in assay [14] was “inactive” throughout.

Turning to `Cc1ccc(OP(=O)(Oc2ccccc2)Oc2ccccc2)cc1`, the Potency result in [1], in assay [2], in [3], in [4], in [5] and in [6] was “inactive” in each case. Also, the Potency result in assay [10], in assay [8], in assay [11] and in [14] was “inactive” in each case. The figures for the Potency in [9], in assay [13] and in assay [12] were 17.5 µM (active), 24.7 µM (active) and 15.6 µM (active), respectively.

Take `BrC(Br)Br`: the Potency result in [1], in assay [2], in [3], in [4], in assay [5] and in [6] was “inactive” throughout. In addition, the Potency entry in [7], in assay [10], in [8], in [9], in assay [11] and in assay [13] was “inactive” each time. For the same compound, the Potency entry in [14] and in assay [12] was “inactive” each time.

For `CC(O)C#N` (configuration not stated), the Potency entry in assay [1], in assay [2], in assay [3], in [5], in assay [6] and in assay [7] was “inactive” each time. For the same compound, the Potency entry in assay [10], in [9] and in assay [12] was “inactive” each time. The Potency in [8] was 30.6 µM (active).
